Screens from PubChem.
In the library only some 19% were active in any assay of this set; here they are far more common.
DT40 TDP1 no CPT: qHTS for Inhibitors of human tyrosyl-DNA phosphodiesterase 1 (TDP1): qHTS in cells in absence of CPT; DT40 Tdp1-/- hTDP1 cells, no CPT, ATP luminescence, 48 h; Potency, µM (titrated, usually from 46.2 µM), for the others: top-dose activity change, negative = growth inhibition, most hits filed as inhibitors; 15% of 420,000 active; AID 686978, 2013; further: potency means the concentration at half of the fitted maximal effect; nearly all actives have a fitted effect of over 55% in size
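Cells were dispensed at 400 per well, compounds added by pin tool, plates incubated ≥48 hr at 37 °C, then CellTiter-Glo added for 30 min at room temperature before luminescence reading. Line: DT40 Tdp1-/- complemented with hTDP1; camptothecin omitted.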
HT1080 IDH1KD tx: HT-1080 IDH1 knockdown cell toxicity (counter line); HT-1080 IDH1 knockdown viability, ATP luminescence, 48 h; AID 686971; Potency, µM (titrated, usually from 46.1 µM), inactives show top-dose activity, negative = toxicity, most hits filed as cytotoxic; 2% of 360,000 active;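 further: potency means the concentration at half of the fitted maximal effect; 0% = DMSO wells and -100% = cell-free medium wells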
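Using the IDH1-knockdown HT-1080 line run in the same batch and compound series as the NT line, viability after 48 h at 37 °C was determined by CellTiter-Glo luminescence and expressed as % activity.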
HT1080-NT tox: kills 2HG-producing HT-1080-NT fibrosarcoma cells | HT-1080-NT fibrosarcoma viability, CellTiter-Glo ATP luminescence, 48 h | Potency, µM (top dose mostly 46.1 µM), for inactives: at the highest dose activity, negative = less viability, actives largely listed as cytotoxic | 1.6% of 360,000 active | AID 686970;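 further: NT is the 2HG producing partner of a matched IDH1 knockdown line; potency means the concentration at half of the fitted maximal effect; 0% = DMSO-treated cells and -100% = media-only wells without cells; nearly all actives have a fitted effect of over 55% in size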
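HT-1080-NT; 750 cells/well; 5% FBS RPMI; 48 h compound, 37 degrees C; CellTiter-Glo luminescence; curve fitting and curve-class assignment.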
DT40 TDP1 CPT: growth inhibition of DT40 Tdp1-/-;hTDP1 cells with camptothecin (screen for TDP1 inhibitors); 12% of 420,000 active; Potency, µM (doses to about 46.2 µM), inactives show at the top dose activity change, negative = growth inhibition, hits mostly inhibitors; AID 686979; chicken DT40 Tdp1-/-;hTDP1 cells + 20 nM CPT, ATP luminescence, 48 h; further: potency means the concentration at half of the fitted maximal effect; nearly all actives have a fitted effect of over 55% in size
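Chicken DT40 Tdp1-/- cells complemented with human TDP1, 400 cells/well, exposed to compounds plus 20 nM camptothecin for at least 48 h at 37 C; viability read as ATP content by CellTiter-Glo luminescence.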
IL1B secr inh: inhibitors of inflammasome signaling (IL-1 beta secretion) | THP-1 LPS/ATP IL-1B secretion, AlphaLISA, 16 h; active compounds read low | activity change, % at 57.5 µM | 4.7% of 360,000 active | AID 743279; in the data active means activity change below about -50%; inconclusive means mostly about -30% to -49%
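Secreted IL-1B measured by AlphaLISA bead assay after 16 h compound exposure of THP-1 cells; compounds (final up to 57.5 uM) added 1 h before LPS (250 ng/mL) and ATP (1.25 mM) stimulation; lower signal means less secretion.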
Starred values were filed as active, the others as inactive; [ ] = another dose, or the depositor's remark. Unless noted, the call rests on the fitted dose curve; in most records, active means well fitted curve in the direction sought with a large enough effect; inconclusive means small, poorly fitted or top-dose-only effect, or another doubt; inactive means no such curve, though single readings can be large; an effect the other way counts as inactive or inconclusive. Unless noted, on the % scale 0 is the no-effect control and ±100 the full control effect.

How did CCC(C)(C)NC(=O)C(c1cccc(OC)c1)N(C(=O)CNC(=O)c1cccs1)c1cccnc1 (stereo not given) do in these assays?
DT40 TDP1 no CPT: -19.7%; HT1080 IDH1KD tx: 12.1%; HT1080-NT tox: -1.6%; DT40 TDP1 CPT: -1.6%; IL1B secr inh: -1.7

What do the screens show for `CCn1nnnc1SCC(=O)N1c2ccccc2Sc2ccccc21`?
DT40 TDP1 no CPT: inconclusive; HT1080 IDH1KD tx: -5.2%[9.24 µM]; HT1080-NT tox: -6.6%; DT40 TDP1 CPT: inconclusive; IL1B secr inh: -19.7

How did CNc1cc(OC)c(C(=O)N[C@H]2CCN(Cc3ccccc3)[C@H]2C)cc1Cl do in these assays?
DT40 TDP1 no CPT: 11.9µM*; DT40 TDP1 CPT: 10.6µM*

Results for CCN1CCN(Cc2c(O)ccc3c(C)c(-c4ccc(OC)cc4)c(=O)oc23)CC1 ?
DT40 TDP1 no CPT: 23.1µM*; DT40 TDP1 CPT: inconclusive

Results for Cc1ccc(C(c2nc3ccccc3[nH]2)n2c(-c3ccccc3)nc3ccccc32)cc1 (stereo not given) ?
DT40 TDP1 no CPT: inconclusive; HT1080 IDH1KD tx: inconclusive; HT1080-NT tox: -19.1%; DT40 TDP1 CPT: inconclusive; IL1B secr inh: -6.3

Results for COc1[nH]c2ccc(F)cc2c1C(=O)OCC1CCN(CCNS(C)(=O)=O)CC1 ?
DT40 TDP1 no CPT: 1.5%; HT1080 IDH1KD tx: -3.3%; HT1080-NT tox: -1.6%; DT40 TDP1 CPT: 2.9%; IL1B secr inh: -5.8

What do the screens show for `O.O=C([O-])CC([S-])C(=O)[O-].[Au+].[Na+].[Na+]` (stereo not given)?
DT40 TDP1 no CPT: 0.1%; DT40 TDP1 CPT: -21.5%

What do the screens show for `Cc1cc2oc(=O)cc(Cn3ncc(Cl)c(Cl)c3=O)c2cc1Cl`?
DT40 TDP1 no CPT: 3.26µM*; HT1080 IDH1KD tx: 3.26µM*; HT1080-NT tox: inconclusive; DT40 TDP1 CPT: 3.26µM*; IL1B secr inh: -100.9*

How did Cc1cc(Cl)nc2nc(Cl)ccc12 do in these assays?
DT40 TDP1 no CPT: 5.62µM*; DT40 TDP1 CPT: inconclusive

What do the screens show for `Cc1c(Cl)cccc1NC(=O)CCn1nc(C)c2c(C)n(-c3ccccc3)nc2c1=O`?
DT40 TDP1 no CPT: 11.7%; DT40 TDP1 CPT: -13.0%

What do the screens show for `COc1ccc2c(c1)Sc1ccccc1N2`?
DT40 TDP1 no CPT: 16.4µM*; HT1080 IDH1KD tx: inconclusive; HT1080-NT tox: -10.6%; DT40 TDP1 CPT: inconclusive; IL1B secr inh: -25.1

What do the screens show for `Cc1ccc2c(c1)c1c(n2CC(O)CN2CCC(C)CC2)CCCC1` (stereo not given)?
DT40 TDP1 no CPT: 25.9µM*; HT1080 IDH1KD tx: -3.2%; HT1080-NT tox: -11.9%; DT40 TDP1 CPT: inconclusive; IL1B secr inh: -65.0*

How did COc1cc(/C=N/NC(=O)c2ccncc2)cc(OC)c1OC do in these assays?
DT40 TDP1 no CPT: 17.6%; HT1080 IDH1KD tx: 6.8%; HT1080-NT tox: 17.1%; DT40 TDP1 CPT: 14.3%; IL1B secr inh: 22.9

How did CCc1cccc(C)c1NC(=O)Nc1c(Br)cnn1C do in these assays?
DT40 TDP1 no CPT: -16.4%; HT1080 IDH1KD tx: -8.1%; HT1080-NT tox: -1.3%; DT40 TDP1 CPT: -6.2%; IL1B secr inh: -11.6

How did O=C(NCCCN1CCOCC1)c1onc(CSc2ccc(F)c(F)c2)c1C(=O)NCCCN1CCOCC1 do in these assays?
DT40 TDP1 no CPT: -13.4%; HT1080 IDH1KD tx: -2.8%; HT1080-NT tox: -7.8%; DT40 TDP1 CPT: -1.2%; IL1B secr inh: -24.5

What do the screens show for `COC(=O)C1=C(C(=O)OC)SC(=C2C(=S)C(C)(C)N(C(=O)CC(C)C)c3ccccc32)S1`?
DT40 TDP1 no CPT: inconclusive; HT1080 IDH1KD tx: -1.5%; HT1080-NT tox: -5.5%; DT40 TDP1 CPT: 25.9µM*; IL1B secr inh: inconclusive

What do the screens show for `CCc1ccc(NC(=O)C2CCCN(c3nnc(C)c4c(C)n(-c5ccccc5)nc34)C2)cc1` (stereo not given)?
DT40 TDP1 no CPT: 9.2µM*; DT40 TDP1 CPT: inconclusive

How did CN(CC(=O)Nc1ccccc1C(=O)NC1CC1)Cc1ccco1 do in these assays?
DT40 TDP1 no CPT: 1.5%; HT1080 IDH1KD tx: 1.6%; HT1080-NT tox: -5.7%[9.24 µM]; DT40 TDP1 CPT: -2.7%; IL1B secr inh: -8.0

What do the screens show for `C[C@@]12CCC3[C@@](CCC4[C@@]3(C)CCC[C@@]4(C)C(=O)NCc3ccccc3)(CC1=O)C2` (stereo not given in full)?
DT40 TDP1 no CPT: 18.4µM*; HT1080 IDH1KD tx: -12.3%; HT1080-NT tox: -13.8%; DT40 TDP1 CPT: inconclusive; IL1B secr inh: 18.8

What do the screens show for `C#CCOCCOCCOCCNc1nc(N2CCN(C(=O)[C@H]([C@@H](C)CC)n3cc(CCCN=C(N)N)nn3)CC2)nc(N2CCN(C(=O)[C@H]([C@@H](C)CC)n3cc(CCC(=O)O)nn3)CC2)n1`?
DT40 TDP1 no CPT: 1.7%; HT1080 IDH1KD tx: 15.5%; HT1080-NT tox: 20.0%; DT40 TDP1 CPT: 15.6%; IL1B secr inh: 28.8

Results for Cc1ccccc1CNC(=O)C1CCN(S(=O)(=O)Cc2ccccc2)CC1 ?
DT40 TDP1 no CPT: 1.4%; DT40 TDP1 CPT: 2.2%

How did Cc1cccc(NC(=O)c2nc[nH]c2C(=O)Nc2cc(Br)ccc2F)c1 do in these assays?
DT40 TDP1 no CPT: 8.2µM*; HT1080 IDH1KD tx: 1.5%; HT1080-NT tox: 11.2%; DT40 TDP1 CPT: 13µM*; IL1B secr inh: -12.4

How did Cc1ccc(C)c(C(=O)Cn2ncc(Cl)c(Cl)c2=O)c1 do in these assays?
DT40 TDP1 no CPT: 3.26µM*; HT1080 IDH1KD tx: 18.4µM*; HT1080-NT tox: -26.2%; DT40 TDP1 CPT: 5.8µM*; IL1B secr inh: -103.7*

What do the screens show for `CCOC(=O)c1ccc(N=C2SC(C(=O)Nc3ccc(C(=O)O)cc3)CC(=O)N2Cc2cccs2)cc1` (stereo not given)?
DT40 TDP1 no CPT: inconclusive; HT1080 IDH1KD tx: inconclusive; HT1080-NT tox: -17.6%; DT40 TDP1 CPT: inconclusive; IL1B secr inh: -16.8

How did COc1ccc(CN2CCN(C(=O)c3cccc4ccccc34)CC2)cc1OC do in these assays?
DT40 TDP1 no CPT: -23.3%; HT1080 IDH1KD tx: 1.4%; HT1080-NT tox: -1.4%; DT40 TDP1 CPT: -23.0%; IL1B secr inh: -14.6

How did CCC(C(=O)NCCc1ccc(OC)c(OC)c1OC)n1nc(C)c2sc3ccccc3c2c1=O (stereo not given) do in these assays?
DT40 TDP1 no CPT: 11.6µM*; DT40 TDP1 CPT: 9.2µM*

Results for CC1CN(c2ccnc3cc(Cl)ccc23)CC(C)O1 (stereo not given) ?
DT40 TDP1 no CPT: 11.6µM*; HT1080 IDH1KD tx: -5.8%; HT1080-NT tox: -14.0%; DT40 TDP1 CPT: inconclusive; IL1B secr inh: -6.2

Results for Cc1cc(C)cc(NC(=O)C2CCCN(c3nnc(C)c4c(C)n(-c5ccccc5)nc34)C2)c1 (stereo not given) ?
DT40 TDP1 no CPT: 14.6µM*; DT40 TDP1 CPT: 23.1µM*
